# Results from PubChem BioAssay (Tox21).
# Results filed as inconclusive are left out. Values without a mark were called inactive. Calls of active or inactive are those of the source. The call rests on the fitted dose curve.
# Test: qHTS assay to identify small molecule agonists of the progesterone receptor (PR) signaling pathway - cell viability counter screen (AID 1346799); further: nearly all actives have a fitted effect of over 45% in size
# Conditions: PR-UAS-bla HEK293T viability, CellTiter-Glo luminescence, 16 h; series mostly up to 92.4 µM; activity change, negative = cytotoxicity: at the top concentration
# Description: National Center for Advancing Translational Sciences [NCATS]
# NIH Chemical Genomics Center [NCGC]
# U.S. Environmental Protection Agency [EPA]
# National Institutes of Environmental Health Sciences [NIEHS]
# National Toxicology Program [NTP]
# U.S. Food and Drug Administration [FDA]
# Progesterone receptor (PR), a nuclear hormone receptor, plays an important role in development, metabolic homeostasis and reproduction. It is activated by the steroid hormone progesterone. Endocrine disrupting chemicals (EDCs) and their interactions with steroid hormone receptors like PR causes disruption of normal endocrine function. To identify the compounds that stimulate PR signaling, a PR-UAS-bla GripTite cell line i.e. PR-UAS-bla HEK293T (Invitrogen, Carlsbad, CA, USA) containing a beta-lactamase reporter gene under the control of an UAS response element was used to screen Tox21 10K compound library. The cytotoxicity of the Tox21 compound library against the PR-bla cell line was tested in parallel by measuring the cell viability using CellTiter-Glo assay in the same wells.
# Tox21 Assay Protocol Summary:
# PR-UAS-bla HEK293T cells were dispensed at 3,000 cells/5 uL of assay medium containing 2% charcoal stripped FBS per well into black wall/clear-bottom 1536-well plates using a Multidrop Combi (ThermoFisher Scientific, Waltham, MA) dispenser. After the assay plates were incubated at a 37C and 5% CO2 for 6 hr, 23 nL of compounds dissolved in DMSO, positive controls or DMSO only was transferred to the assay plate by a Pintool station (Kalypsys, San Diego, CA). The plates were incubated at 37C and 5% CO2 for 16 hr. Then 1 uL of LiveBLAzer B/G FRET substrate was added using a Flying Reagent Dispenser (FRD, Aurora Discovery, San Diego, CA), the plates were incubated at room temperature for 2 hours, and fluorescence intensity was measured by an Envision plate reader (PerkinElmer, Shelton, CT). For cell viability readout that measures cytotoxicity, 4 uL/well of CellTiter-Glo reagent was added into the assay plates using a FRD. After 30 min incubation at room temperature, the luminescence intensity in the plates was measured using a ViewLux (PerkinElmer) plate reader.
# On the % scale 0 is the no-effect control and ±100 the full control effect.
SMILES,"activity change, negative = cytotoxicity",Potency
CC/C=C\CCOC(C)=O,17.5%,–
CC(C)(C)c1nnc(NS(=O)(=O)c2ccccc2)s1,-17.6% [at 42.5 µM],–
CCCCCCCCS(=O)(=O)Cl,-5.14%,–
CC(C)(O)C#CC(C)(C)O,-0.606%,–
CCN1CCC[C@H]1CNC(=O)c1cc(S(N)(=O)=O)ccc1OC,-2.82% [at 42.5 µM],–
CC(=O)Nc1c(I)cc(I)c(C(=O)O)c1I,3.62% [at 42.5 µM],–
COC(=O)CC(C)=O,5.64%,–
N=C(N)c1ccccc1,-8.21%,–
O=c1n(CCO)c(=O)n(CCO)c(=O)n1CCO,–,inactive
NC(=O)c1ccc(N)cc1,6.32%,–
CC(C)(C)NCCNC(C)(C)C,-5.51%,–
CCCCCCCCCCCCCCCCC,-5.67%,–
N=c1nc(N2CCCCC2)cc(N)n1O,-0.581% [at 42.5 µM],–
CN1CC(=O)NC1=N,-25.9% [at 42.5 µM],–
CC1(C)CO[C@@H](CC(=O)O)CN1,-0.255% [at 42.5 µM],–
COC(=O)NN,-2.81%,–
ClC(Cl)(Br)Br,-13.3%,–
CC(C)(O)C(=O)c1ccccc1,4.53%,–
CCOC(=O)Nc1ccc(NCc2ccc(F)cc2)nc1N,12% [at 42.5 µM],–
FC1(F)C(F)(F)C(F)(F)C2(F)C(F)(F)C(F)(F)C(F)(F)C(F)(F)C2(F)C1(F)F (stereo not given),-5.32% [at 42.5 µM],–

SMILES,"activity change, negative = cytotoxicity",Potency
CO[C@]12C[C@@H](COC(=O)c3cncc(Br)c3)CN(C)[C@@H]1Cc1cn(C)c3cccc2c13,-25% [at 42.5 µM],–
CCC(C)C1CCCCC1=O (stereo not given),6.65%,–
COC(=O)c1cc(C(=O)OC)cc(S(=O)(=O)O)c1,17%,–
CCN(CC)CCNC(=O)c1cc(S(C)(=O)=O)ccc1OC,-1.54% [at 42.5 µM],–
Nc1ccc(S(=O)(=O)Nc2ccnn2-c2ccccc2)cc1,-4.95% [at 19 µM],–
O=C1NC(=O)[C@@]2(CCOc3ccc(F)cc32)N1,11.3% [at 42.5 µM],–
Cc1cc(O)cc2c1O[C@](C)(CCC[C@H](C)CCC[C@H](C)CCCC(C)C)CC2,0.438% [at 42.5 µM],–
OC(CCN1CCCCC1)(c1ccccc1)C1CC2C=CC1C2 (stereo not given),-7% [at 42.5 µM],–
C[N+](C)(C)CC(O)CC(=O)[O-] (stereo not given),2.33% [at 42.5 µM],–
CC(=O)OCC(CCn1cnc2cnc(N)nc21)COC(C)=O,4.22% [at 42.5 µM],–
CCCc1cc(C(N)=S)ccn1,1.58% [at 42.5 µM],–
COc1ccc2c(c1)c(CC(=O)OCC(=O)O)c(C)n2C(=O)c1ccc(Cl)cc1,-7.31% [at 42.5 µM],–
NC(=O)COCCN1CCN(C(c2ccccc2)c2ccc(Cl)cc2)CC1 (stereo not given),0% [at 42.5 µM],–
Cc1cccn2c(=O)c(-c3nnn[nH]3)cnc12,11.1% [at 19 µM],–
N=C(N)c1ccc2cc(OC(=O)c3ccc(N=C(N)N)cc3)ccc2c1,-7.36% [at 42.5 µM],–
CCC=O,-0.497%,–
CC1(C)C(O)C(C)(C)C1O (stereo not given),11.8%,–
CCCCCOC(=O)CCCCC,4.56%,–
CCOC(=O)c1c(C)n(C)c2ccc(O)cc12,-1.76% [at 42.5 µM],–
CN1N=C(C(N)=O)CCC1=O,-3.65% [at 42.5 µM],–
